In PubChem BioAssay (EPA / NIEHS):
Results filed as inconclusive are left out. The source made the active and inactive calls. The calls were made as follows: active = hit-call score of the fitted dose curve at least 0.9, where 1 is the maximum; inconclusive = response in the unintended direction; inactive = score below 0.9.

These compounds were tested on sulfotransferase (SULT2A), SULT2A1 (gene 6822) (assay: CLD_SULT2A_24hr: CellzDirect (CLD) Gene Expression Assay for sulfotransferase (SULT2A) at 24 hours (AID 2283694);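 as to AC50: potency for increased SULT2A1 mRNA level as induction over DMSO baseline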).
Description: CLD_24hr is a cell-based, multiplexed-readout assay that uses hepatocyte, a human liver primary cell, with measurements taken at 24 hours after chemical dosing in a 96-well plate.CLD_SULT2A_24hr is one of 16 assay component(s) measured or calculated from the CLD_24hr assay. It is designed to make measurements of mRNA induction, a form of inducible reporter, as detected with chemiluminescence signals by Quantitative Nuclease Protection Assay (qNPA) technology.Data from the assay component CLD_SULT2A_24hr was analyzed at the endpoint, CLD_SULT2A_24hr, in the positive analysis fitting direction relative to DMSO as the negative control and baseline of activity. Using a type of inducible reporter, gain-of-signal activity can be used to understand changes in the reporter gene as they relate to the gene SULT2A1. Furthermore, this assay endpoint can be referred to as a primary readout. To generalize the intended target to other relatable targets, this assay endpoint is annotated to the transferase intended target family, where subfamily is sulfotransferase.
Human hepatocyte cultures were treated daily for two consecutive days with fresh dosing solutions containing appropriate concentrations of the 320 ToxCast chemicals (chemical identities were blinded to CellzDirect and other ToxCast collaborators), vehicle control (0.2% DMSO), and positive control inducers as summarized in Table 1. Due to the large number of treatment groups and chemicals examined, the ToxCast chemicals were divided into two groups (spanning two independent cultures of hepatocytes from separate donor preparations (Hu778: ToxCast plates 1 and 2; Hu776: ToxCast plates 3 and 4). Each preparation of human hepatocyte cultures was treated with respective vehicle control, medium only control, set of six positive controls/reference chemicals for the five hepatic receptor pathways, and a subset of eight of the ToxCast chemicals (indoxacarb, pyrithiobac-sodium, norflurazon, cyhalofop-butyl, methomyl, thiram, acetochlor, and propiconazole). These replicate data, coupled with internal replicates designed within the blinded ToxCast chemical library, provided additional data to evaluate interindividual differences between hepatocyte preparations and their potential impact on chemical profiles.Cell morphology and integrity were evaluated using phase-contrast microscopy as an indicator of hepatocyte cell health (Tyson & Green, 1987). Cultures for each treatment group (i.e., media, vehicle [0.2% DMSO], positive control inducers [multiple concentrations], and the ToxCast chemicals [multiple concentrations]) were observed and cell morphology was assessed relative to vehicle control cultures at each harvest time point (0, 6, 24, or 48 h). […] Images were evaluated at the conclusion of the study to assess changes in cell integrity and account for the effects of chemical exposure on uncharacteristic changes in concentration-dependent gene expression profiles. The results from these determinations of apparent cytotoxicity were annotated (yes/no) alongside the corresponding qNPA data for reference.At the conclusion of each treatment period, hepatocyte cultures (96-well) were washed with 1 volume of HBSS, lysed by addition of 25 ul ArrayPlate lysis buffer (HTG, Tucson, AZ), and 70 ul/well of Denaturation Oil, denatured by incubation at 95C for 10 min, and frozen at approximately -70C until analysis by nuclease protection assay (qNPA) (Roberts et al., 2007). For qNPA analysis, cell lysates were thawed at 50C for approximately 30 min, qNPA probes were added, and samples were incubated at 95C for 10 min to begin the detection process by denaturing the target RNA, dissociating the duplexes and secondary structure hybridization. At the conclusion of the hybridization period, S1 nuclease reagent was added to each sample to digest all nonprotected nucleotides at 50C for 60-90 min. […]

Structure (SMILES)	AC50	outcome
CCCN(CC)CC1COC2(CCC(C(C)(C)C)CC2)O1 (stereo not given)	3.97 µM (active)	
COc1cc(Cl)c(OC)cc1Cl		inactive
CCCCC(C#N)(Cn1cncn1)c1ccc(Cl)cc1 (stereo not given)		inactive
Cn1c(-c2ccccc2)cc(-c2ccccc2)[n+]1C	8.08 µM (active)	
COC(=O)NS(=O)(=O)c1ccc(N)cc1		inactive
COc1cc(OC)nc(NC(=O)NS(=O)(=O)c2ncccc2OCC(F)(F)F)n1		inactive
COCc1cnc(C2=NC(C)(C(C)C)C(=O)N2)c(C(=O)O)c1 (stereo not given)		inactive
OC(c1ccc(Cl)cc1)(c1ccc(Cl)cc1)C(Cl)(Cl)Cl	20 µM (active)	
O=C(Nc1ccccc1-c1ccc(Cl)cc1)c1cccnc1Cl		inactive
COP(=O)(OC)O/C(C)=C/C(=O)N(C)C		inactive
CS(=O)(=O)c1cc(C(F)(F)F)ccc1C(=O)c1cnoc1C1CC1		inactive
CCOP(=S)(OCC)Oc1nc(Cl)n(C(C)C)n1		inactive
CC1(C)C(C(=O)OC(C#N)c2cccc(Oc3ccccc3)c2)C1(C)C (stereo not given)		inactive
COP(=S)(OC)SCn1nnc2ccccc2c1=O		inactive
COc1ccc(-c2ccccc2)cc1NNC(=O)OC(C)C	33.5 µM (active)	
COC(=O)N(C(=O)N1CO[C@@]2(C(=O)OC)Cc3cc(Cl)ccc3C2=N1)c1ccc(OC(F)(F)F)cc1		inactive
O=C(O)c1c(Cl)ccc2cc(Cl)cnc12		inactive
CC1(C)CON(Cc2ccccc2Cl)C1=O		inactive
COC(=O)NC(=S)Nc1ccccc1NC(=S)NC(=O)OC		inactive
C=C(C)CN(CC)c1c([N+](=O)[O-])cc(C(F)(F)F)cc1[N+](=O)[O-]		inactive

Structure (SMILES)	AC50	outcome
CCSC(=O)N1CCCCCC1		inactive
CCNP(=S)(OC)O/C(C)=C/C(=O)OC(C)C (stereo not given)		inactive
CC(C)Nc1nc(Cl)nc(NC(C)C)n1		inactive
Cc1cc(C)nc(Nc2ccccc2)n1		inactive
CCCC(=NOCC)C1=C(O)CC(CC(C)SCC)CC1=O (stereo not given)		inactive
CC(C)NC(=O)N1CC(=O)N(c2cc(Cl)cc(Cl)c2)C1=O		inactive
CC(C)=CC1C(C(=O)OCc2coc(Cc3ccccc3)c2)C1(C)C (stereo not given)		inactive
CCOC(=O)C(C)OC(=O)c1cc(Oc2ccc(C(F)(F)F)cc2Cl)ccc1[N+](=O)[O-] (stereo not given)	3.51 µM (active)	
CCCCOCN(C(=O)CCl)c1c(CC)cccc1CC		inactive
CO/N=C(/C1=NOCCO1)c1ccccc1Oc1ncnc(Oc2ccccc2Cl)c1F		inactive
CC(C)N1C(=O)N(c2ccccc2)CSC1=NC(C)(C)C		inactive
CCN(CC)C(=O)C(C)Oc1cccc2ccccc12 (stereo not given)		inactive
CC1(C)C(C=C(Cl)Cl)C1C(=O)OC(C#N)c1cccc(Oc2ccccc2)c1 (stereo not given)		inactive
Cc1nc(N(C)C)nc(OC(=O)N(C)C)c1C		inactive
CCOc1nc(F)cc2nc(S(=O)(=O)Nc3c(Cl)cccc3Cl)nn12	5.51 µM (active)	
CSC(=O)c1c(C(F)F)nc(C(F)(F)F)c(C(=O)SC)c1CC(C)C	7.07 µM (active)	
O=c1n(Cl)c(=O)n(Cl)c(=O)n1Cl		inactive
CCOc1cc(C(C)(C)C)ccc1C1COC(c2c(F)cccc2F)=N1 (stereo not given)		inactive
Nc1c(Cl)c(Cl)nc(C(=O)O)c1Cl		inactive
CCCCC(O)(Cn1cncn1)c1ccc(Cl)cc1Cl (stereo not given)		inactive
